The list is not random: actives were taken first. Their share in the collection is about 20%.
CHX counter = counter-screen for Shiga toxin inhibitors: cycloheximide protein synthesis inhibition | 12% of 300,000 active | max response, % | cell reporter, cycloheximide protein synthesis inhibition counterscreen; in the data active = max response mostly above about 13%, no sharp cut-off; inactive = mostly below about 14%; note: read at 38.3 µM for the half of the compounds with a filed dose; 0% is about no effect
Pf growth 96h = P. falciparum growth inhibition at 96 hour, primary screen for plastid delayed-death inhibitors; P. falciparum luciferase reporter growth, 96 h; Potency, µM (doses to about 28.7 µM), for inactives: at the highest dose activity change, negative = inhibition, hits mostly inhibitors; 6.9% of 320,000 active; AID 504834; note: potency is the fitted concentration of half-maximal effect; % is set by controls: 0 for no effect and ±100 for the full control effect
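Erythrocytes infected with luciferase-expressing P. falciparum were dispensed at 2% hematocrit and 0.05% parasitemia (final), then incubated with compounds 96 hours at 37 C in 5% CO2. Luminescence after detection reagent addition reported growth.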
Pf growth 48h = inhibits P. falciparum growth in the first generation, 48 h | 5.9% of 310,000 active | Potency, µM (highest dose often 28.7 µM), for inactives: at the highest dose activity change, negative = inhibition, actives largely listed as inhibitors | P. falciparum luciferase growth in erythrocytes, 48 h; note: potency is the fitted concentration of half-maximal effect; % is set by controls: 0 for no effect and ±100 for the full control effect
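Growth was read as firefly luciferase luminescence after a 48 h, 37 C, 5% CO2 exposure of compounds to reporter-bearing P. falciparum cultures (0.1% parasitemia, 2% hematocrit final) in Albumax-supplemented RPMI 1640.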
HCMV inh = human cytomegalovirus inhibition; HFF cells, HCMV-luciferase reporter, 72 h; stronger effect = lower value; activity change, negative = inhibition, % at 57.5 µM; 4.5% of 410,000 active; AID 1259415; in the data active = activity change below about -60%; inconclusive = no clear call, values can overlap the other calls; inactive = above about -39%; note: % is set by controls: 0 for no effect and ±100 for the full control effect
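Compounds were evaluated in HFFs infected with an HCMV luciferase reporter virus (MOI 1 PFU/cell). Luciferase in lysates collected 72 h post infection served as the replication measure.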
Shiga inhibitor = Shiga toxin inhibition; inhibition, % at 38.7 µM; Vero cells, Shiga toxin protein synthesis inhibition reporter; AID 2315; 9.2% of 290,000 active; in the data active = inhibition mostly above about 28%, no sharp cut-off; inactive = mostly below about 43%; note: 0% is about no effect
Numbers without * were called inactive; i = inactive; ? = inconclusive; nt = no result shown. Unless noted, calls come from the whole dose curve; as a rule, active = well fitted inhibition curve with a large enough effect; inconclusive = small, poorly fitted or top-dose-only effect, or another doubt; inactive = no such curve, though single readings can be large or run the other way.

SMILES	CHX counter	Pf growth 96h	Pf growth 48h	HCMV inh	Shiga inhibitor
O=C1NCCOC(=O)[C@@H](Cc2ccc(F)cc2)CC/C=C/C[C@@H]1CC(=O)N(CCO)Cc1ccccc1	nt	nt	nt	-63*	nt
Cc1cccc(NC(=O)CSc2n[nH]c(-c3cccnc3)n2)c1	-4	?	16%	-27	28
C[C@H]1CC[C@]2(O[C@@H](CCO)C[C@H](O)[C@H]2O)O1	nt	nt	nt	14	nt
COC(=O)c1sccc1NC(=O)CSc1ccccc1NS(=O)(=O)c1ccc(Br)cc1	2	8%	?	82	-13
NC(=O)[C@@H]1CCCNc2c(F)cc([N+](=O)[O-])cc2C(=O)N[C@@H](CCC(=O)O)C(=O)N[C@@H](CO)C(=O)N1	-3	-9%	16%	-24	11
Cc1nc(NC(=O)c2cc(-n3cnnc3)ccc2Cl)ccc1Br	-3	-9%	-11%	-23	14
CCOC(=O)c1ccc(NC(=O)Cn2cc(C(=O)c3ccc(CC)cc3)c(=O)c3ccc(C)nc32)cc1	nt	nt	nt	5	nt
C=CCn1c(SCC(=O)Nc2ccc(F)cc2)nc2ccccc2c1=O	5	5.2µM*	?	-23	-9
Cc1ccc(NC(=S)NNC(=O)c2nnn(-c3ccccc3)c2C)cc1	37*	42%	25%	-8	59*
CN(Cc1ccccc1)C(=O)COC(=O)c1ccccc1SCC(=O)N1CCCC1	nt	48%	-7%	-61*	nt
COc1ccc(C(=O)NNC(=O)CSc2nnc(C(C)C)n2C)cc1	-5	25%	2%	-35	-9
Cc1cccc(Nc2nc(-c3ccc(O)c(O)c3)cs2)n1	42*	?	-35%	182	85*
O=C(Nc1ncc(Br)s1)C(Cc1ccccc1)n1cccc1 (centres undefined)	-5	?	nt	0	-4
COC(=O)Cc1ccc(NC(=O)c2ccc(C(C)(C)C)cc2)cc1	1	?	nt	-93*	-6
CNC(=O)NC(=O)CSc1nc(-c2cccs2)c(C#N)c(=O)[nH]1	-1	0%	1%	19	-13
Cc1ccc(C)c(Nc2nc3nonc3nc2Nc2cccc(C)c2C)c1	nt	nt	nt	-101*	nt
COc1ccc(-c2noc(CNC(=O)c3cc(OC)c(OC)c(OC)c3)n2)cc1	nt	nt	nt	-5	nt
COc1ccc(S(=O)(=O)N2CCCC(C(=O)NCc3ccc4c(c3)OCO4)C2)cc1 (centres undefined)	-10	-23%	2.1µM*	?	-6
CCn1ccnc1CN1CCCC(C(=O)c2cc(Cl)ccc2OC)C1 (centres undefined)	-1	14%	21%	-5	-3
CC(=O)OCC(=O)[C@H]1CC[C@H]2[C@@H]3CCC4=CC(=O)CC[C@]4(C)[C@H]3CC[C@]12C	-3	?	?	-33	-1
CN(C)S(=O)(=O)c1cccc(NC(=O)CSc2nc3ccccc3[nH]2)c1	-2	-32%	-2%	-61*	-3
Cc1ccc(CN2CCc3nc(SCC(=O)Nc4cccc(C)c4C)[nH]c(=O)c3C2)cc1	nt	nt	nt	6	nt
COc1cc(-c2cnc3c(NC=O)cc(-c4ccc(C)cc4)cn23)cc(OC)c1OC	nt	nt	nt	-76*	nt
C=C(C)CNC(=O)c1ccc(OC2CCN(S(=O)(=O)N(C)C)CC2)cc1	20*	13µM*	2%	20	11
CC(C)(C)NC(=O)c1ccc2nccnc2c1	9	nt	9%	-16	13
SMILES	CHX counter	Pf growth 96h	Pf growth 48h	HCMV inh	Shiga inhibitor
CC(C)CNC(=O)c1ccc(COc2ccc(Cl)cc2Cl)o1	4	0%	?	-14	20
Cc1nnc(NC(=O)CSc2ccc3nnc(-c4cccnc4)n3n2)s1	-1	?	33%	nt	19
S=C(NCc1cccs1)Nc1ccc(Br)cc1Cl	44*	-5%	26%	-27	81*
Cc1ccc(-c2cc(-c3ccco3)c3c(N)c(C(=O)NN)oc3n2)cc1	0	?	4.7µM*	-35	14
CN=C(Nc1cccc(OC)c1)SC1CC(=O)N(c2ccc(C(=O)O)cc2)C1=O (centres undefined)	1	10%	-2%	?	-12
O=C(Nc1ccc(Cl)cc1)C1Cc2c(-c3ccccc3Oc3ccccc3)ccnc2O1 (centres undefined)	nt	nt	nt	3	nt
O=C(CC1Sc2ccccc2NC1=O)Nc1cccnc1 (centres undefined)	-5	-15%	11%	-22	-3
CC(C)CCNC(=O)c1c(N)n(CC2CCCO2)c2nc3ccccc3nc12 (centres undefined)	-2	3%	nt	-11	-4
Cc1n[nH]c(=O)nc1NCc1ccco1	1	8%	7%	-21	6
COC(=O)C1=C(c2ccc(OCc3ccccc3)cc2)C[C@@H]2CC[C@H]1N2C(=O)NCc1ccccc1C(F)(F)F	nt	nt	nt	-31	nt
O=C(NCCCN1CCOCC1)c1ccc2c(c1)N(Cc1ccccc1)C(=O)c1ccccc1S2	-1	?	1%	0	-15
CCCc1nn2c(=O)cc(COC(=O)C3CCCCC3)nc2s1	nt	nt	nt	23	nt
CC(NCc1cccc(Cl)c1Cl)C(O)c1ccccc1 (centres undefined)	-2	4.7µM*	9.3µM*	-18	-7
COc1ccccc1/C=C1\CCC(C2CCCC2)C1=O (centres undefined)	34*	15µM*	57%	-24	43*
CCOc1ccc(/C=C2\CCC(C3CCCC3)C2=O)cc1 (centres undefined)	22*	4%	145%	35	21
CC(=O)O[C@H]1C(=O)[C@@]2(C)[C@H]([C@H](OC(=O)c3ccccc3)[C@]3(O)C[C@H](OC(=O)[C@H](O)[C@@H](NC(=O)c4ccccc4)c4ccccc4)C(C)=C1C3(C)C)[C@]1(OC(C)=O)CO[C@@H]1C[C@@H]2O	nt	0.059µM*	0.074µM*	-70*	nt
CCCn1c(SCC(=O)Nc2cccc(S(=O)(=O)N(C)C)c2)nc2ccccc2c1=O	-2	?	?	-17	-1
CCC(CO)NCc1ccc(-c2ccccc2)cc1 (centres undefined)	-5	3.7µM*	14%	-14	-8
O=[N+]([O-])c1ccc(CNCCc2ccccc2)cc1	2	13µM*	20%	3	nt
